# From PubChem BioAssay (NCI)
# This is part of a sample that, as a whole, favours compounds with a hit. Of some 79,000 tested, about 15% had one in any assay. Unmarked numbers belong to inactive results. Active and inactive are the calls of the source. Rule as the data show it: active = growth inhibition above about 70%; inactive = the rest. Where a SMILES comes first, the peptide text is derived from it. [ ]: non-standard residue; d: D form. ξ: configuration not given here. ξD = NC(CC(=O)O)C(=O)O
# Experiments:
# [1] = NCI Yeast Anticancer Drug Screen. Data for the rad50 strain (AID 155);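 also: 0% = growth of vehicle-only cultures of the same strain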; settings: S. cerevisiae rad50 strain growth inhibition, active compounds read high
# Outline: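 Compounds were tested on a yeast strain with an engineered DNA damage repair alteration; the reported value is growth inhibition normalised to vehicle treatment.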
# [2] = NCI Yeast Anticancer Drug Screen. Data for the mec2-1 strain (AID 157); settings: S. cerevisiae mec2-1 strain, active compounds read high
# Outline: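 Yeast mec2-1 mutant treated with compound. Readout: growth inhibition vs vehicle controls.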
# [3] = NCI Yeast Anticancer Drug Screen. Data for the sgs1 mgt1 strain (AID 161);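 also: 0% = growth of cultures given vehicle only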; settings: S. cerevisiae sgs1 mgt1 strain, active compounds read high
# Outline: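 Genetically altered yeast, compound exposure, growth inhibition relative to vehicle.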
# [4] = NCI Yeast Anticancer Drug Screen. Data for the cln2 rad14 strain (AID 165);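 also: 0% = growth equal to vehicle treated cultures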; settings: S. cerevisiae cln2 rad14 strain, active compounds read high
# Outline: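 cln2 rad14 yeast strain; compound exposure; growth inhibition read vs vehicle controls.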
# [5] = NCI Yeast Anticancer Drug Screen. Data for the bub3 strain (AID 167); settings: S. cerevisiae bub3 mutant strain, active compounds read high
# Outline: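 Growth of a checkpoint-deficient yeast mutant is measured after compound exposure. Values represent inhibition relative to vehicle.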
# [6] = NCI Yeast Anticancer Drug Screen. Data for the mlh1 rad18 strain (AID 175); settings: S. cerevisiae mlh1 rad18 strain growth inhibition, active compounds read high
# Outline: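 Yeast w/ defined DNA-repair lesions; compound exposure; growth vs vehicle controls → % inhibition.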
# [7] = at 5.0 µM (retest, dose inferred, filed as 0.5)
# [8] = at 50.0 µM (retest, dose inferred, filed as 5.0)
Compound,"growth inhibition [1, 7] [%]","growth inhibition [1, 8]",growth inhibition ([1]; at 50.0 µM),"growth inhibition [2, 7] [%]","growth inhibition [2, 8]",growth inhibition ([2]; at 50.0 µM),"growth inhibition [3, 7] [%]","growth inhibition [3, 8]",growth inhibition ([3]; at 50.0 µM),"growth inhibition [4, 7] [%]","growth inhibition [4, 8]",growth inhibition ([4]; at 50.0 µM),"growth inhibition [5, 7] [%]","growth inhibition [5, 8]",growth inhibition ([5]; at 50.0 µM),"growth inhibition [6, 7] [%]","growth inhibition [6, 8]",growth inhibition ([6]; at 50.0 µM)
O=C(O)c1ccc2c(c1)C(=O)c1ccccc1C2=O,-1,33%,95.9% (active),-1,28%,99.3% (active),3,26%,91.2% (active),-1,30%,14.2%,1,31%,98.7% (active),-2,41%,96.5% (active)
O=C1Nc2ccc(Br)cc2C1=O,-8,95% (active),96.9% (active),-31,64%,99.7% (active),-5,42%,99.8% (active),-6,36%,66.9%,-13,98% (active),99.4% (active),-9,91% (active),99.6% (active)
CCOc1ccc(C(CN2CCOCC2)C(C)=O)cc1OC (stereo not given),-3,30%,72.5% (active),-27,68%,77.7% (active),-4,30%,74.7% (active),0,28%,45.4%,-8,81% (active),78.7% (active),-18,86% (active),63.8%
O=C1c2ccccc2C(=O)c2c(O)c(Cl)cc(O)c21,3,20%,15.9%,2,26%,1.3%,7,71% (active),38.3%,5,9%,-55.6%,4,38%,-2.2%,6,57%,78% (active)
NCC(=O)NC(CC(=O)O)C(=O)O (stereo not given) (H-Gly-[ξD]-OH),-1,10%,12.7%,-6,-12%,9.15%,-10,20%,13.2%,-2,14%,1.05%,9,9%,8.05%,8,16%,32.2%
CC1(C)CCC2(C(=O)O)C(O)CC3(C)C(=CCC4C5(C)CCC(OC6OCC(O)C(O)C6OC6OCC(O)C(O)C6OC6OCC(O)C(OC7OC(CO)C(O)C(O)C7O)C6O)C(C)(C)C5CCC43C)C2C1 (stereo not given),8,99% (active),77.3% (active),7,99% (active),87.3% (active),6,99% (active),88% (active),5,99% (active),86.6% (active),17,100% (active),86.5% (active),14,99% (active),-30.2%
CCCCCCCCc1cc(Cl)c(O)c(Cl)c1,3,75% (active),99.5% (active),-8,90% (active),99.6% (active),-14,98% (active),99.2% (active),-13,97% (active),99.6% (active),-11,66%,98.7% (active),-10,98% (active),99.3% (active)
Cc1c(O)ccc(SC#N)c1C,-7,82% (active),88.5% (active),2,74% (active),83.8% (active),7,75% (active),86.7% (active),29,85% (active),84% (active),-3,84% (active),87.5% (active),-1,87% (active),88.5% (active)
NC(=S)Nc1ccc2c(c1)Cc1ccccc1-2,2,29%,64.5%,-4,3%,-0.4%,2,23%,59.9%,-5,-10%,23.4%,0,58%,47%,7,38%,60.4%
O=C(/C=C/C(Cl)(Cl)Cl)Nc1ccc(Cl)cc1,-6,16%,71.8% (active),42,21%,85% (active),-4,43%,81% (active),25,8%,77.5% (active),9,3%,75.9% (active),18,64%,85% (active)
